# Results from PubChem BioAssay (EPA / NIEHS).
# Records with an inconclusive call do not appear. Active and inactive are the calls of the source. Rule for the calls: active = hit-call score of the fitted dose curve at least 0.9, where 1 is the maximum; inconclusive = response in the unintended direction; inactive = score below 0.9.
# What was measured:
# [1] = target: rat Glutamate Metabotropic Receptor 5 (MGluR5), Grm5 (gene 24418) (UniProt P31424); test: NVS_GPCR_rmMGluR5: NovaScreen (NVS) G Protein-Coupled Receptor Assay for rat Glutamate Metabotropic Receptor 5 (MGluR5) (AID 2283307)
# Protocol: NVS_GPCR_rmMGluR5 is a biochemical, single-readout assay that uses extracted gene-proteins from Rat whole brain in a tissue-based cell-free assay. Measurements were taken 1.5 hours after chemical dosing in a 48-well plate.NVS_GPCR_rmMGluR5 is one of one assay component(s) measured or calculated from the NVS_GPCR_rmMGluR5 assay. It is designed to make measurements of radioligand binding, a form of binding reporter, as detected with scintillation counting signals by Filter-based radiodetection technology.Data from the assay component NVS_GPCR_rmMGluR5 was analyzed into 1 assay endpoint. This assay endpoint, NVS_GPCR_rmMGluR5, was analyzed in the positive analysis fitting direction relative to DMSO as the negative control and baseline of activity. Using a type of binding reporter, loss-of-signal activity can be used to understand changes in the binding as they relate to the gene Grm5. Furthermore, this assay endpoint can be referred to as a primary readout, because the performed assay has only produced 1 assay endpoint. To generalize the intended target to other relatable targets, this assay endpoint is annotated to the gpcr intended target family, where the subfamily is metabotropic glutamate receptor. […]
# [2] = system: NCBI gene 24521; test: NVS_IC_rKATPCh: NovaScreen (NVS) Ion Channel Assay for rat Potassium Channel, ATP-Sensitive (KATPCh) (AID 2283319)
# In short: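 Primary duplicate screen at 25 uM, then singleton concentration series to 50 uM maximum, in a rat cortex membrane radioligand displacement assay. Binding measured by filtration and scintillation 2 h post-dose; DMSO baseline.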
# [3] = target: bovine Gamma-Aminobutyric Acid Type A Receptor BDZ, alpha 5 site (GABARa5), GABRA5 (gene 523515) (UniProt Q08E50); test: NVS_LGIC_bGABARa5: NovaScreen (NVS) Ligand-Gated Ion Channel Assay for bovine Gamma-Aminobutyric Acid Type A Receptor BDZ, alpha 5 site (GABARa5) (AID 2283323)
# Protocol: NVS_LGIC_bGABARa5 is a biochemical, single-readout assay that uses extracted gene-proteins from Bovine hippocampal membranes in a tissue-based cell-free assay. Measurements were taken 1 hour after chemical dosing in a 48-well plate.NVS_LGIC_bGABARa5 is one of one assay component(s) measured or calculated from the NVS_LGIC_bGABARa5 assay. It is designed to make measurements of radioligand binding, a form of binding reporter, as detected with scintillation counting signals by Filter-based radiodetection technology.Data from the assay component NVS_LGIC_bGABARa5 was analyzed into 1 assay endpoint. This assay endpoint, NVS_LGIC_bGABARa5, was analyzed in the positive analysis fitting direction relative to DMSO as the negative control and baseline of activity. Using a type of binding reporter, loss-of-signal activity can be used to understand changes in the binding as they relate to the gene GABRA5. Furthermore, this assay endpoint can be referred to as a primary readout, because the performed assay has only produced 1 assay endpoint. To generalize the intended target to other relatable targets, this assay endpoint is annotated to the ion channel intended target family, where the subfamily is ligand-gated ion channel. […]
# Chain of rat Glutamate Metabotropic Receptor 5 (MGluR5), Grm5 (gene 24418) (P31424 whole entry, looked up): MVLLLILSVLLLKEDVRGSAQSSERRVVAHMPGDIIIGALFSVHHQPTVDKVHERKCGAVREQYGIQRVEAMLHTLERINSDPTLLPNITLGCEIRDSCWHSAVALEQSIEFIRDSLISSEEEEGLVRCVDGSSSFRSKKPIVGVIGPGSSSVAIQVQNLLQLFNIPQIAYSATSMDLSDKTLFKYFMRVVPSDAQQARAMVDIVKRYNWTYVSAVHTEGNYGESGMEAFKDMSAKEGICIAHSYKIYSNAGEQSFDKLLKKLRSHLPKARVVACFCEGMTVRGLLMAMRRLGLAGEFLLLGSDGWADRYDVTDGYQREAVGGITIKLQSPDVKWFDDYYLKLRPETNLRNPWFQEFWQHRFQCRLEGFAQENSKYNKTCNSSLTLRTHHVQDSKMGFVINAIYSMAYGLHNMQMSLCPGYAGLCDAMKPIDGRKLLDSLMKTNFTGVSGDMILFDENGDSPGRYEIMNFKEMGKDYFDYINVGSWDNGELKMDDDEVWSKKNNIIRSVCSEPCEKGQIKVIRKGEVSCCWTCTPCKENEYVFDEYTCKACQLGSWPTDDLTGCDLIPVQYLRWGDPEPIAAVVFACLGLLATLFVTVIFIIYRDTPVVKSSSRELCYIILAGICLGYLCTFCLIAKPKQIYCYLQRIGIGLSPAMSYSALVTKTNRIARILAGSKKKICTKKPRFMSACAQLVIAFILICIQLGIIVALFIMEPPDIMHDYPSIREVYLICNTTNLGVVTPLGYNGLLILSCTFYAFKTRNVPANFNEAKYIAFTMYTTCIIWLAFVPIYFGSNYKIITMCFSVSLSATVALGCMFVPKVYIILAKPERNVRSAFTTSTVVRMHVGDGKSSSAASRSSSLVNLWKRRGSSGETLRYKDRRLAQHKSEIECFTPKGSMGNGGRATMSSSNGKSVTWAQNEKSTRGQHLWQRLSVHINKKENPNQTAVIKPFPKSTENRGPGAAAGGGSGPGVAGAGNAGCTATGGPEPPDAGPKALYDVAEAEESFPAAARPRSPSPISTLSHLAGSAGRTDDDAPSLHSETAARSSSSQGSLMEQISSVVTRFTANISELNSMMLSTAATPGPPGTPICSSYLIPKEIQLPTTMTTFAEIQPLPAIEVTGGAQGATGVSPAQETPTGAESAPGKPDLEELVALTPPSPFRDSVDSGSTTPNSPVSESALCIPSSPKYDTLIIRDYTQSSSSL
# Chain of bovine Gamma-Aminobutyric Acid Type A Receptor BDZ, alpha 5 site (GABARa5), GABRA5 (gene 523515) (Q08E50 whole entry, looked up): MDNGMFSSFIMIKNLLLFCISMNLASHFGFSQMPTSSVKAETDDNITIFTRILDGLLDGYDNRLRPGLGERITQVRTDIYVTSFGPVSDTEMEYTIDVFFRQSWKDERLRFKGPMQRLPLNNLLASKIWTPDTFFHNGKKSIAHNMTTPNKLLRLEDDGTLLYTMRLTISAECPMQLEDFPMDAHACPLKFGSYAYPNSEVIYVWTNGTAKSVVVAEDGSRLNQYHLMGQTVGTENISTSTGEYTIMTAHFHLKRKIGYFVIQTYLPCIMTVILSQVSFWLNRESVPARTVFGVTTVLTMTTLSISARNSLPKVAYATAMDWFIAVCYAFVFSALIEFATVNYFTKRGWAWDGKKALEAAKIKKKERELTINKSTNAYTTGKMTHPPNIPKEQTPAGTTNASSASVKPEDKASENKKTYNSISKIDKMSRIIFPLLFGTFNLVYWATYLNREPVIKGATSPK
structure (smiles),measurement,setting,value
Cc1occc1C(=O)Nc1ccc(C(=O)N2CCC(F)(F)/C(=C\C(=O)N3CCC(N4CCCCC4)CC3)c3ccccc32)cc1,outcome,[1],inactive
O=CCCCC=O,outcome,[1],inactive
CN(C)C(=O)C1(N2CCCCC2)CCN(CC[C@@]2(c3ccc(Cl)c(Cl)c3)CN(C(=O)c3ccccc3)CCO2)CC1,outcome,[2],inactive
CC(C)(O)c1ccc(CNC(=O)c2cccnc2Oc2ccc3nonc3c2)cc1,outcome,[3],inactive
